According to PubChem BioAssay:
For some of these results: Measured potencies and affinities stand elsewhere. Active and inactive are the calls of the source.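 Rule for the calls, unless noted: active = calcium signal cut by more than 3 SD below the full-agonist control yet still positive, in both repeats and the earlier primary screen; inactive = the rest.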

Key:
[1] = system: TRPC4 beta (transient receptor potential cation channel C4), mouse; assay: TRPC4 cation channel opening, retest – cell-based, Fluo4 calcium, HEK293 TRPC4beta/mu-opioid, duplicates, 10 µM, confirmation (AID 2426;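 active = fluorescence ratio normalized to control raised more than 50% in primary screen plus both repeat runs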); conditions: Fluo4 calcium fluorescence, at 10 µM; stronger effect = higher value
[2] = system: transient receptor potential cation channel C4 beta (TRPC4), mouse; assay: TRPC4 cation channel opening, second retest – cell-based, second round, Fluo4, HEK293 TRPC4beta/mu-opioid, 1 µM, confirmation (AID 2461;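 active = primary screen active and over 50% activation in each of two duplicate runs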); conditions: Fluo4 calcium fluorescence, at 1 µM; stronger effect = higher value
[3] = system: TRPC4 (transient receptor potential cation channel C4 beta), mouse; assay: potentiation of DAMGO EC20 TRPC4 response – cell-based, second round, Fluo-4, HEK293 TRPC4beta/mu-opioid, 1 µM, confirmation (AID 2554;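 active = primary screen hit whose fluorescence ratio, in both repeats, exceeds the weak agonist control mean by 3 SD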); conditions: DAMGO EC20, Fluo-4 calcium flux, at 1 µM; stronger effect = higher value
[4] = system: TRPC4 beta (transient receptor potential cation channel C4), mouse; assay: potentiation of DAMGO EC20 TRPC4 response – cell-based, Fluo-4, HEK293 TRPC4beta/mu-opioid, confirmation (AID 2555;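 active = primary screen hit whose calcium fluorescence ratio, in both repeats, exceeds the weak agonist control mean by 3 SD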); conditions: DAMGO EC20, Fluo-4 calcium flux, at 10 µM; stronger effect = higher value
[5] = biological target: Short transient receptor potential channel 4 (Mus musculus) (UniProt Q9QUQ5); assay: blockers of DAMGO-evoked TRPC4 calcium flux – cell-based, Fluo4, HEK293 TRPC4beta/mu-opioid, confirmation (AID 2636); conditions: at 10 µM; stronger effect = higher value
Sequence of Short transient receptor potential channel 4 (Mus musculus) (Q9QUQ5 whole entry, looked up): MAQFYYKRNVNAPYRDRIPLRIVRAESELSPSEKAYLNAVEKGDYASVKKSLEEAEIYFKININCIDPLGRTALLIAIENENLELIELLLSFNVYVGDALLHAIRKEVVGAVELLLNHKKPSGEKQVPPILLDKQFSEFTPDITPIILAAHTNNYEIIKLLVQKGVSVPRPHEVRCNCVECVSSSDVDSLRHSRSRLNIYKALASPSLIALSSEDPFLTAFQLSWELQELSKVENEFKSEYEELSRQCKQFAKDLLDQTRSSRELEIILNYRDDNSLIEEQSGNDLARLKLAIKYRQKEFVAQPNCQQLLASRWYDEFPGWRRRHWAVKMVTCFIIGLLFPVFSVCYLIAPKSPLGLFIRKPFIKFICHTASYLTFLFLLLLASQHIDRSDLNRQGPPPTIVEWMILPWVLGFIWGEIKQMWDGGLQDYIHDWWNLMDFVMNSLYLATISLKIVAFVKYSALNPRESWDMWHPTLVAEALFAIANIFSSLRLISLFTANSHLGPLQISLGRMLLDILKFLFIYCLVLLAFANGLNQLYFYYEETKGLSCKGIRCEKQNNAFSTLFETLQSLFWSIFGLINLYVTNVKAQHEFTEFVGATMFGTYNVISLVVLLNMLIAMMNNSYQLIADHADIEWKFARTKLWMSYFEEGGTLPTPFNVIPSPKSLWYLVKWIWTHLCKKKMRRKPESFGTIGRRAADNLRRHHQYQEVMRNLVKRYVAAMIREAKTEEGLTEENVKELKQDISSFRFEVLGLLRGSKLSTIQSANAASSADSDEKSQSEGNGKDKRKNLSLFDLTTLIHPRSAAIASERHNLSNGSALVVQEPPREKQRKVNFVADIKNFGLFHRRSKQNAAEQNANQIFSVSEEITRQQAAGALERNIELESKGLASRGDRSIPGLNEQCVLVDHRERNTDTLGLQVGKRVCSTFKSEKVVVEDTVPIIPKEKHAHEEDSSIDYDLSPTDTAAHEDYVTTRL

[6] = biological target: Short transient receptor potential channel 4 (Mus musculus) (UniProt Q9QUQ5); assay: blockers of DAMGO-evoked TRPC4 calcium flux – cell-based, second round, Fluo4, HEK293 TRPC4beta/mu-opioid, 1 µM, confirmation (AID 2637;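 active = calcium signal ratio cut to more than 3 SD under the fully stimulated control mean yet still positive, in both repeats and the primary screen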); conditions: at 1 µM; stronger effect = higher value
[7] = biological target: Short transient receptor potential channel 4 (Mus musculus) (UniProt Q9QUQ5); assay: calcium entry via TRPC4 opening agents – cell-based, HEK293 TRPC4/mu-opioid, Fluo-4 calcium, dose response (AID 434937;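 active = primary screen activator hit with a dose response curve and TRPC4 channel activation at any tested dose; inactive = no activation, no dose response, or not a primary hit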)
[8] = biological target: Short transient receptor potential channel 4 (Mus musculus) (UniProt Q9QUQ5); assay: potentiation of DAMGO-evoked TRPC4 calcium signal – cell-based, HEK293 TRPC4/mu-opioid, Fluo-4 calcium, EC20 DAMGO, dose response (AID 434941;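 active = earlier screen potentiator hit that boosts the TRPC4 ion channel at some dose, with a dose response; inactive = no potentiation, no dose response, or not a prior hit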;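 note: calcium entry triggered by an EC20 dose of DAMGO at the co-expressed mu-opioid receptor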)
[9] = biological target: Short transient receptor potential channel 4 (Mus musculus) (UniProt Q9QUQ5); assay: block of DAMGO-driven TRPC4 calcium entry – cell-based, HEK293 TRPC4/mu-opioid, Fluo-4 calcium, dose response (AID 434942;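 active = primary screen inhibitor hit that blocks the TRPC4 channel at some tested dose, yielding a dose curve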)
[10] = biological target: Short transient receptor potential channel 6 (Mus musculus) (UniProt Q61143); assay: TRPC6 blockade by TRPC4 inhibitor hits – cell-based, HEK293, membrane potential dye, duplicate, selectivity assay for TRPC4 inhibitor project, confirmation (AID 434948;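 active = active in primary screen and both duplicates, each dropping signal beyond three positive-control SD with fluorescence still positive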); conditions: HEK293 TRPC6, membrane potential dye fluorescence, at 10 µM, stimulated with maximal-effect acetylcholine; stronger effect = higher value
Sequence of Short transient receptor potential channel 6 (Mus musculus) (Q61143 whole entry, looked up): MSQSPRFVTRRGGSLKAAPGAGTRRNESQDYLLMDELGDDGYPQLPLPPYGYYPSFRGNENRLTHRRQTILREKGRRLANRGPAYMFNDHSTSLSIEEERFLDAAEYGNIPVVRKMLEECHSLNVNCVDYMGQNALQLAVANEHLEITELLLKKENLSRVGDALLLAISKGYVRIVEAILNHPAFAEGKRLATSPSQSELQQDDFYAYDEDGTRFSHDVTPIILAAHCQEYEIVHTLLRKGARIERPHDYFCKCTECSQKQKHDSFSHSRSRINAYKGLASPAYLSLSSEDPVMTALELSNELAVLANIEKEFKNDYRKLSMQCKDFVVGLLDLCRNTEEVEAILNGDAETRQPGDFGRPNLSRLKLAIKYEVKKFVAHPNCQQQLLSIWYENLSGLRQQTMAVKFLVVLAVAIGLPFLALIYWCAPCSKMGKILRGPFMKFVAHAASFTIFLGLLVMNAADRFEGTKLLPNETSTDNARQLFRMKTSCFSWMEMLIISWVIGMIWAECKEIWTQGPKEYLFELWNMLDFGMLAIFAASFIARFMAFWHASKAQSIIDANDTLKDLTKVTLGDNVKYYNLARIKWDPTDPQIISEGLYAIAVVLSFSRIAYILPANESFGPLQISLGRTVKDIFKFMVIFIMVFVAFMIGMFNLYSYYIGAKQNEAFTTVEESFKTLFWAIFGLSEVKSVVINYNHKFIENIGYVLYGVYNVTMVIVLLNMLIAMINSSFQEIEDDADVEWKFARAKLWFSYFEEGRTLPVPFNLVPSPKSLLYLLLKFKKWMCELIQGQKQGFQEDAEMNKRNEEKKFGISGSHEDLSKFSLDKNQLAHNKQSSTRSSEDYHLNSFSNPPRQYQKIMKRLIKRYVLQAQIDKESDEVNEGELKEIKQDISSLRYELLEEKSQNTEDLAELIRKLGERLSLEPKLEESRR

[11] = biological target: Short transient receptor potential channel 6 (Mus musculus) (UniProt Q61143); assay: TRPC6 opening by TRPC4 activator hits – cell-based, HEK293, membrane potential dye, duplicate, selectivity assay for TRPC4 activator project, confirmation (AID 434950;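 active = membrane potential signal rise above negative control mean plus 3 SD in both duplicates, also active in the earlier TRPC4 screen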); conditions: HEK293 TRPC6, membrane potential fluorescence, at 10 µM; activation: stronger effect = higher value; outcome: activation
[12] = biological target: Short transient receptor potential channel 6 (Mus musculus) (UniProt Q61143); assay: positive modulators of mouse TRPC6 channel – HEK293 cells, membrane potential dye, duplicate, selectivity assay for TRPC4 potentiator project, confirmation (AID 434952;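 active = compound raising the membrane signal above positive-control mean plus 3 SD in both repeats, and a primary screen hit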); conditions: HEK293 TRPC6, membrane potential dye fluorescence, at 10 µM, maximal acetylcholine added after compound; stronger effect = higher value
[13] = biological target: Short transient receptor potential channel 4 (Mus musculus) (UniProt Q9QUQ5); assay: calcium flux activators in TRPC4/5HT1a cells, counter-screen for TRPC4 activator project, cell-based, second counter screen, HEK293 TRPC4/5HT1a, Fluo-4 (AID 434977;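 active = calcium signal rise above buffer-control mean plus 5 SD in both duplicates, and also a hit in the primary screen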); conditions: Fluo-4 calcium flux, at 10 µM; stronger effect = higher value
[14] = serotonin-gated TRPC4 signal block – cell-based, second counter screen, HEK293 TRPC4/5HT1a, Fluo-4, counter-screen for TRPC4 inhibitor project, confirmation (AID 434978;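 active = primary screen active whose calcium signal fell more than 3 SD beyond the full-serotonin control mean in both duplicate plates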;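 note: serotonin given first at submaximal then at maximal dose after compound preincubation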); conditions: Fluo-4 calcium flux, at 10 µM, serotonin added to trigger calcium flux; stronger effect = higher value
[15] = system: TRPC4 (mouse), co-expressed with 5HT1a in HEK293; assay: enhancement of serotonin-evoked TRPC4 response – cell-based, second counter screen, HEK293 TRPC4/5HT1a, Fluo-4, counter-screen for TRPC4 potentiator project, confirmation (AID 434979;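 active = signal rise over 3 SD above mean of control wells given weak agonist, in both repeats and first screen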); conditions: Fluo-4 calcium flux, at 10 µM, serotonin added at its EC20 dose; stronger effect = higher value
[16] = nonspecific calcium rise without TRPC4 – cell-based, HEK293 mu-opioid receptor line, counter-screen for TRPC4 activator project, confirmation (AID 449723;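 active = hit in primary screen, with calcium signal over 5 SD above buffer well mean in both duplicates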;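 note: counter screen cells carry the mu-opioid receptor alone and lack TRPC4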); conditions: HEK293 mu-opioid cells, Fluo-4 calcium fluorescence, at 10 µM; stronger effect = higher value
[17] = nonspecific potentiation of DAMGO calcium response – cell-based, HEK293 mu-opioid receptor line, counter-screen for TRPC4 allosteric potentiator project, confirmation (AID 449724;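 active = calcium signal rise more than 3 SD above the low-dose agonist control mean, in both duplicate plates and the primary screen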); conditions: HEK293 mu-opioid receptor cells, Fluo-4 calcium flux, at 10 µM, compound added before EC20 DAMGO stimulus; stronger effect = higher value

| Structure (SMILES) | outcome [1] | outcome [2] | outcome [3] | outcome [4] | outcome [5] | outcome [6] | outcome [7] | outcome [8] | outcome [9] | outcome [10] | outcome [11] | outcome [12] | outcome [13] | outcome [14] | outcome [15] | outcome [16] | outcome [17] | potentiation [4] | potentiation [15] | potentiation [3] |
| --- | --- | --- | --- | --- | --- | --- | --- | --- | --- | --- | --- | --- | --- | --- | --- | --- | --- | --- | --- | --- |
| Cc1cc(Nc2ccc3c(c2)OCCO3)c2ccccc2n1 | inactive | inactive | inactive | inactive | inactive | inactive | inactive | inactive | inactive | inactive | inactive | inactive | inactive | inactive | inactive | inactive | inactive |  |  |  |
| N=c1c2c(n(Cc3ccc(Br)cc3)c3c1CCC3)CCCC2 | inactive | inactive | inactive | inactive | inactive | inactive | inactive | inactive | inactive | inactive | inactive | inactive | inactive | inactive | inactive | inactive | inactive |  |  |  |
| Cn1c(N2CCC(C(N)=O)CC2)nc2c1c(=O)n(Cc1ccc(Br)cc1)c(=O)n2C | inactive | inactive | inactive | inactive | inactive | inactive | inactive | inactive | inactive | inactive | inactive | inactive | inactive | inactive | inactive | inactive | inactive |  |  |  |
| C(#Cc1ccccc1)C[N+]1(CC#Cc2cccc3ccccc23)CCCC1 | inactive | inactive | inactive | inactive | inactive | inactive | inactive | inactive | inactive | inactive | inactive | inactive | inactive | inactive | inactive | inactive | inactive |  |  |  |
| O=S(=O)(Nc1ccc(S(=O)(=O)Nc2cccc3ccccc23)cc1)c1ccccc1 | inactive | inactive | inactive | inactive | inactive | inactive | inactive | inactive | inactive | inactive | inactive | inactive | inactive | inactive | inactive | inactive | inactive |  |  |  |
| CSCC(C)N1CCC(CO)(CCCc2ccccc2)CC1 (centres undefined) | inactive | inactive | inactive | inactive | inactive | inactive | inactive | inactive | inactive | inactive | inactive | inactive | inactive | inactive | inactive | inactive | inactive |  |  |  |
| CCOc1ccc2nc(NCCNC(=O)C3CC3)c(C)cc2c1 | inactive | inactive | inactive | inactive | inactive | inactive | inactive | inactive | inactive | inactive | inactive | inactive | inactive | inactive | inactive | inactive | inactive |  |  |  |
| Cc1[nH]c2ccccc2c1C(=O)CN1C(=O)NC(C)(c2ccc(Cl)cc2Cl)C1=O (centres undefined) | inactive | inactive | inactive |  | inactive | inactive | inactive | inactive | inactive | inactive | inactive | inactive | inactive | inactive |  | inactive | inactive | 21% (active) | 37.7% (active) |  |
| N=c1c2c3c(sc2ncn1Cc1ccccc1)CCCC3 | inactive | inactive | inactive | inactive | inactive | inactive | inactive | inactive | inactive | inactive | inactive | inactive | inactive | inactive | inactive | inactive | inactive |  |  |  |
| CCCn1c(=O)c2sccc2n2c(CCCC(=O)NC3CCN(Cc4ccccc4)CC3)nnc12 | inactive | inactive | inactive |  | inactive | inactive | inactive | inactive | inactive | inactive | inactive | inactive | inactive | inactive |  | inactive | inactive | 7% (active) | 7.99% (active) |  |
| CC(Oc1ccc(Cl)cc1Cl)C(=O)N(C)c1ccccc1 (centres undefined) | inactive | inactive | inactive | inactive | inactive | inactive | inactive | inactive | inactive | inactive | inactive | inactive | inactive | inactive | inactive | inactive | inactive |  |  |  |
| CC(C)c1ccc(OCc2ccc(C(=O)N3CCCC3)o2)cc1 | inactive | inactive | inactive |  | inactive | inactive | inactive | inactive | inactive | inactive | inactive | inactive | inactive | inactive | inactive | inactive | inactive | 39% (active) |  |  |
| CCN(CC)CCOCCOc1ccc(Cl)c2ccccc12 | inactive | inactive | inactive | inactive | inactive | inactive | inactive | inactive | inactive | inactive | inactive | inactive | inactive | inactive |  | inactive | inactive |  | 11% (active) |  |
| CC(C)CCn1c(N2CCN(c3cccc(Cl)c3)CC2)nc2c1c(=O)[nH]c(=O)n2C | inactive | inactive | inactive | inactive | inactive | inactive | inactive | inactive | inactive | inactive | inactive | inactive | inactive | inactive | inactive | inactive | inactive |  |  |  |
| COC(=O)c1ccc(/C=N/N2CCN(Cc3ccc(C)cc3C)CC2)cc1 | inactive | inactive |  |  | inactive | inactive | inactive | inactive | inactive | inactive | inactive | inactive | inactive | inactive |  | inactive | inactive | 22% (active) | 28.6% (active) | 6% (active) |
| Cc1ccc(-c2ccc3c(c2)S(=O)(=O)c2ccccc2C3=O)cc1 | inactive | inactive | inactive | inactive | inactive | inactive | inactive | inactive | inactive | inactive | inactive | inactive | inactive | inactive | inactive | inactive | inactive |  |  |  |
| CN1CCN(Cc2nc3ccccc3n2C)CC1CCO (centres undefined) | inactive | inactive | inactive | inactive | inactive | inactive | inactive | inactive | inactive | inactive | inactive | inactive | inactive | inactive |  | inactive | inactive |  | 9.01% (active) |  |
